# Test results published in PubChem BioAssay AID1159580 (chemical genetic matrix, 2015).
# Out of some 5,500 compounds screened, about 2,000 (36%) were called active. Not shown: some 18% with an inconclusive outcome. The list shows a part of the results. A number with no mark means an inactive call. Rule as the data show it: active = normalized growth mostly below about 0.91 (no sharp cut-off); inconclusive = no clear call, values can overlap the other calls; inactive = mostly above about 0.92.
# Assay: chemical genetic growth profiling, strain panel (AID 1159580);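 also: tested at 20 µM; growth read once vehicle control cultures reached saturation at 30 °C; 1 = growth at the plate median or of vehicle wells; lower values mean less growth of the strain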
# Details: growth OD
smiles,measurement,setting,value
C=C/C(C)=C\CC1C(C)(O)CCC2C(C)(C)CCCC21C (stereo unspecified),normalized growth,"S. cerevisiae deletion strains, locus YAL013W, strain DEP1, active compounds read low",0.143 (active)
same,normalized growth,"S. cerevisiae deletion strains, locus YBR021W, strain FUR4, active compounds read low",0.64 (active)
same,normalized growth,"S. cerevisiae deletion strains, locus YBR229C, strain ROT2, active compounds read low",0.316 (active)
same,normalized growth,"S. cerevisiae deletion strains, locus YCL029C, strain bik1, active compounds read low",0.612 (active)
same,normalized growth,"S. cerevisiae deletion strains, locus YDL035C, strain GPR1, active compounds read low",0.139 (active)
same,normalized growth,"S. cerevisiae deletion strains, locus YDL074C, strain BRE1, active compounds read low",0.172 (active)
same,normalized growth,"S. cerevisiae deletion strains, locus YDL101C, strain DUN1, active compounds read low",0.0723 (active)
same,normalized growth,"S. cerevisiae deletion strains, locus YDL134C, strain PPH21, active compounds read low",0.0532 (active)
same,normalized growth,"S. cerevisiae deletion strains, locus YDL185W, strain tfp1, active compounds read low",0.842 (active)
same,normalized growth,"S. cerevisiae deletion strains, locus YDL192W, strain arf1, active compounds read low",0.0743 (active)
same,normalized growth,"S. cerevisiae deletion strains, locus YDR101C, strain arx1, active compounds read low",0.429 (active)
same,normalized growth,"S. cerevisiae deletion strains, locus YDR150W, strain NUM1, active compounds read low",0.289 (active)
same,normalized growth,"S. cerevisiae deletion strains, locus YDR162C, strain NBP2, active compounds read low",0.0609 (active)
same,normalized growth,"S. cerevisiae deletion strains, locus YDR318W, strain mcm21, active compounds read low",0.074 (active)
same,normalized growth,"S. cerevisiae deletion strains, locus YDR388W, active compounds read low",0.121 (active)
same,normalized growth,"S. cerevisiae deletion strains, locus YDR502C, strain sam2, active compounds read low",0.155 (active)
same,normalized growth,"S. cerevisiae deletion strains, locus YEL061C, strain CIN8, active compounds read low",0.154 (active)
same,normalized growth,"S. cerevisiae deletion strains, locus YER110C, active compounds read low",0.118 (active)
same,normalized growth,"S. cerevisiae deletion strains, locus YER155C, strain BEM2, active compounds read low",0.237 (active)
same,normalized growth,"S. cerevisiae deletion strains, locus YER167W, strain BCK2, active compounds read low",0.0638 (active)
same,normalized growth,"S. cerevisiae deletion strains, locus YGL078C, strain dbp3, active compounds read low",0.626 (active)
same,normalized growth,"S. cerevisiae deletion strains, locus YGL086W, strain mad1, active compounds read low",0.105 (active)
same,normalized growth,"S. cerevisiae deletion strains, locus YGL248W, strain PDE1, active compounds read low",0.0559 (active)
same,normalized growth,"S. cerevisiae deletion strains, locus YGR078C, strain PAC10, active compounds read low",0.0661 (active)
same,normalized growth,"S. cerevisiae deletion strains, locus YGR135W, strain pre9, active compounds read low",0.115 (active)
same,normalized growth,"S. cerevisiae deletion strains, locus YGR229C, strain SMI1, active compounds read low",0.0733 (active)
same,normalized growth,"S. cerevisiae deletion strains, locus YGR252W, strain gcn5, active compounds read low",0.255 (active)
same,normalized growth,"S. cerevisiae deletion strains, locus YHR030C, strain SLT2, active compounds read low",0.056 (active)
same,normalized growth,"S. cerevisiae deletion strains, locus YHR079C, strain IRE1 (second series), active compounds read low",0.504 (active)
same,normalized growth,"S. cerevisiae deletion strains, locus YHR094C, strain hxt1, active compounds read low",0.099 (active)
same,normalized growth,"S. cerevisiae deletion strains, locus YHR129C, strain ARP1, active compounds read low",0.159 (active)
same,normalized growth,"S. cerevisiae deletion strains, locus YHR200W, strain rpn10, active compounds read low",0.247 (active)
same,normalized growth,"S. cerevisiae deletion strains, locus YIL066C, strain RNR3, active compounds read low",0.0635 (active)
same,normalized growth,"S. cerevisiae deletion strains, locus YIL073C, strain SPO22, active compounds read low",0.12 (active)
same,normalized growth,"S. cerevisiae deletion strains, locus YIL125W, strain kgd1, active compounds read low",0.128 (active)
same,normalized growth,"S. cerevisiae deletion strains, locus YIR030C, strain dcg1, active compounds read low",0.136 (active)
same,normalized growth,"S. cerevisiae deletion strains, locus YJL095W, strain BCK1, active compounds read low",0.0688 (active)
same,normalized growth,"S. cerevisiae deletion strains, locus YJL134W, strain LCB3, active compounds read low",0.057 (active)
same,normalized growth,"S. cerevisiae deletion strains, locus YJL168C, strain set2, active compounds read low",0.203 (active)
same,normalized growth,"S. cerevisiae deletion strains, locus YJL187C, strain SWE1 (second series), active compounds read low",0.39 (active)
same,normalized growth,"S. cerevisiae deletion strains, locus YJR043C, strain POL32, active compounds read low",0.258 (active)
same,normalized growth,"S. cerevisiae deletion strains, locus YJR075W, strain HOC1, active compounds read low",0.1 (active)
same,normalized growth,"S. cerevisiae deletion strains, locus YKL009W, strain mrt4, active compounds read low",0.833 (active)
same,normalized growth,"S. cerevisiae deletion strains, locus YKL068W, active compounds read low",0.963
same,normalized growth,"S. cerevisiae deletion strains, locus YKL085W, strain MDH1 (second series), active compounds read low",0.0898 (active)
same,normalized growth,"S. cerevisiae deletion strains, locus YKL085W, strain MDH1, active compounds read low",0.0898 (active)
same,normalized growth,"S. cerevisiae deletion strains, locus YKL190W, strain CNB1, active compounds read low",0.0889 (active)
same,normalized growth,"S. cerevisiae deletion strains, locus YKR001C, strain vps1, active compounds read low",0.0677 (active)
same,normalized growth,"S. cerevisiae deletion strains, locus YLR039C, strain RIC1, active compounds read low",0.111 (active)
same,normalized growth,"S. cerevisiae deletion strains, locus YLR058C, strain SHM2, active compounds read low",0.0878 (active)
same,normalized growth,"S. cerevisiae deletion strains, locus YLR102C, strain apc9, active compounds read low",0.186 (active)
same,normalized growth,"S. cerevisiae deletion strains, locus YLR262C, strain YPT6, active compounds read low",0.121 (active)
same,normalized growth,"S. cerevisiae deletion strains, locus YLR268W, strain sec22, active compounds read low",0.0849 (active)
same,normalized growth,"S. cerevisiae deletion strains, locus YLR330W, strain CHS5, active compounds read low",0.057 (active)
same,normalized growth,"S. cerevisiae deletion strains, locus YLR342W, strain FKS1 (second series), active compounds read low",0.0927 (active)
same,normalized growth,"S. cerevisiae deletion strains, locus YLR371W, strain rom2, active compounds read low",0.0695 (active)
same,normalized growth,"S. cerevisiae deletion strains, locus YLR418C, strain cdc73, active compounds read low",0.107 (active)
same,normalized growth,"S. cerevisiae deletion strains, locus YML016C, strain PPZ1, active compounds read low",0.0581 (active)
same,normalized growth,"S. cerevisiae deletion strains, locus YML032C, strain rad52, active compounds read low",0.621 (active)
same,normalized growth,"S. cerevisiae deletion strains, locus YML124C, strain tub3, active compounds read low",0.184 (active)
same,normalized growth,"S. cerevisiae deletion strains, locus YMR078C, strain ctf18, active compounds read low",0.0993 (active)
same,normalized growth,"S. cerevisiae deletion strains, locus YMR223W, strain ubp8, active compounds read low",0.0709 (active)
same,normalized growth,"S. cerevisiae deletion strains, locus YMR263W, strain SAP30, active compounds read low",0.153 (active)
same,normalized growth,"S. cerevisiae deletion strains, locus YMR307W, strain GAS1, active compounds read low",0.127 (active)
same,normalized growth,"S. cerevisiae deletion strains, locus YNL067W, strain RPL9B, active compounds read low",0.421 (active)
same,normalized growth,"S. cerevisiae deletion strains, locus YNL128W, strain TEP1, active compounds read low",0.0735 (active)
same,normalized growth,"S. cerevisiae deletion strains, locus YNL153C, strain GIM3, active compounds read low",0.215 (active)
same,normalized growth,"S. cerevisiae deletion strains, locus YNL233W, strain BNI4, active compounds read low",0.0602 (active)
same,normalized growth,"S. cerevisiae deletion strains, locus YNL250W, strain rad50, active compounds read low",0.894 (active)
same,normalized growth,"S. cerevisiae deletion strains, locus YNL271C, strain bni1, active compounds read low",0.336 (active)
same,normalized growth,"S. cerevisiae deletion strains, locus YNL298W, strain CLA4, active compounds read low",0.611 (active)
same,normalized growth,"S. cerevisiae deletion strains, locus YNL307C, strain MCK1, active compounds read low",0.072 (active)
same,normalized growth,"S. cerevisiae deletion strains, locus YNL322C, strain KRE1, active compounds read low",0.169 (active)
same,normalized growth,"S. cerevisiae deletion strains, locus YNR052C, strain pop2, active compounds read low",0.527 (active)
same,normalized growth,"S. cerevisiae deletion strains, locus YOL006C, strain TOP1, active compounds read low",0.128 (active)
same,normalized growth,"S. cerevisiae deletion strains, locus YOL012C, strain htz1",0.258
same,normalized growth,"S. cerevisiae deletion strains, locus YOL147C, strain pex11, active compounds read low",0.152 (active)
same,normalized growth,"S. cerevisiae deletion strains, locus YOR061W, strain CKA2, active compounds read low",0.05 (active)
same,normalized growth,"S. cerevisiae deletion strains, locus YOR069W, strain VPS5, active compounds read low",0.078 (active)
same,normalized growth,"S. cerevisiae deletion strains, locus YOR136W, strain idh2, active compounds read low",0.101 (active)
same,normalized growth,"S. cerevisiae deletion strains, locus YOR144C, strain elg1, active compounds read low",0.423 (active)
same,normalized growth,"S. cerevisiae deletion strains, locus YOR184W, strain ser1, active compounds read low",0.0788 (active)
same,normalized growth,"S. cerevisiae deletion strains, locus YOR316C, strain cot1, active compounds read low",0.113 (active)
same,normalized growth,"S. cerevisiae deletion strains, locus YPL055C, strain LGE1, active compounds read low",0.201 (active)
same,normalized growth,"S. cerevisiae deletion strains, locus YPL241C, strain CIN2, active compounds read low",0.358 (active)
same,normalized growth,"S. cerevisiae deletion strains, locus YPR119W, strain clb2, active compounds read low",0.079 (active)
same,normalized growth,"S. cerevisiae deletion strains, locus YPR141C, strain kar3, active compounds read low",0.958
same,normalized growth,"S. cerevisiae deletion strains, locus YPR163C, strain tif3, active compounds read low",0.0854 (active)
same,normalized growth,"S. cerevisiae deletion strains, locus YPR167C, strain met16, active compounds read low",0.067 (active)
same,normalized growth,"S. cerevisiae deletion strains, strain wtn01, active compounds read low",0.0803 (active)
same,normalized growth,"S. cerevisiae strains, strain wild type, active compounds read low",0.125 (active)
